This is a sample that favours compounds with a hit; in the whole collection about 6.9% have one here.
Giardia kill = Giardia lamblia killing; Giardia lamblia trophozoite viability; activity change, % at 7.66 µM, hits read low; 340,000 compounds, 0.15% hits; AID 540267; in the data active = activity change below about -80%; inconclusive = between about -30% and that limit;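 also: parasites exposed to compound for two days anaerobically before the ATP read; % is scaled to controls: 0 for no effect and ±100 for the full control effect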
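ATP-content bioluminescence gauges trophozoite survival. Cells (100/well) receive compound and incubate anaerobically for 48 hrs at 37 deg C; detection reagent follows for 15-30 min at room temperature.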
SW480 rereplic = induces DNA re-replication in SW480 colon adenocarcinoma cells; AID 624297; 340,000 compounds, 1.8% hits; Potency, µM (titrated, usually from 46.1 µM), inactives show at the highest dose re-replication activation, actives largely listed as activators; SW480 DNA re-replication, Hoechst DNA content imaging, 48 h; also: potency is read from the fitted curve at half-maximal effect; % of control where 0% means no effect; nearly all actives have a fitted effect of over 55% in size
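Image-based DNA-content assay: after two days of treatment, nuclei were labelled with the DNA dye Hoechst and imaged, and hits were compounds raising the count of nuclei showing high fluorescence intensity.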
Vif-A3F inh = Vif-A3F binding inhibition | 390,000 compounds, 0.2% hits | AID 602313 | HeLa A3F-eYFP + Vif (tagged APOBEC3F with the HIV-1 protein that degrades it), YFP fluorescence increase | Potency, µM (highest dose often 46.1 µM), without a hit: at the highest dose activity, negative = active; also: potency is read from the fitted curve at half-maximal effect; % of control where 0% means no effect; nearly all actives have a fitted effect of over 65% in size
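HeLa cells stably expressing A3F-eYFP plus Vif, plated and incubated overnight at 37 deg C, then exposed to compounds overnight at 37 deg C. Blocked degradation read as raised yellow fluorescence (Ex 488/Em 500-530).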
Vif-A3G inh = blocks the Vif interaction with human APOBEC3G | Q9HC16 | HeLa A3G-eYFP + Vif (tagged APOBEC3G with the HIV-1 protein that degrades it), YFP fluorescence, overnight | Potency, µM (top dose mostly 46.1 µM), inactives show top-dose activity, negative = active, usual class: inhibitors | 410,000 compounds, 0.076% hits | AID 602310; also: potency is read from the fitted curve at half-maximal effect; % is scaled to controls: 0 for no effect and ±100 for the full control effect; nearly all actives have a fitted effect of over 60% in size
Target sequence (Q9HC16 whole entry, looked up): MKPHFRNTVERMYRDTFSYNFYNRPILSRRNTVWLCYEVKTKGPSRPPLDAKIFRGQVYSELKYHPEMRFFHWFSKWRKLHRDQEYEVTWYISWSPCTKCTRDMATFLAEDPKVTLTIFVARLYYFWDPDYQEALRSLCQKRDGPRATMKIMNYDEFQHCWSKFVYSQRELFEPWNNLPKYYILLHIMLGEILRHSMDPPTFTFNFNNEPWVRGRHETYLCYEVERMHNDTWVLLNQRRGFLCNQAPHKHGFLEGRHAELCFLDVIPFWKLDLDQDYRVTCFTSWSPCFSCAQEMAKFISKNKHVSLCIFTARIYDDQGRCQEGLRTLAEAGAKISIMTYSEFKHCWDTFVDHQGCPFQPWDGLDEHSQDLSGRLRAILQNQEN
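HeLa cells stably expressing Vif and C-terminally eYFP-tagged A3G, seeded overnight at 37 deg C, then exposed to compound by pintool overnight at 37 deg C. Rise in yellow fluorescence (Ex 488/Em 500-530, Acumen) marks blocked Vif-driven A3G degradation.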
MCF10A rereplic = inducers of DNA re-replication in MCF 10A breast cells; MCF 10A DNA re-replication, Hoechst nuclear intensity, 48 h; Potency, µM (series often up to 46.1 µM), for inactives: at the highest dose activity, positive = re-replication, most hits filed as activators; 350,000 compounds, 2.9% hits; AID 624296; also: potency is read from the fitted curve at half-maximal effect; % of control where 0% means no effect; nearly all actives have a fitted effect of over 50% in size
IL1B secr inh = inhibitors of inflammasome signaling (IL-1 beta secretion); THP-1 LPS/ATP IL-1B secretion, AlphaLISA, 16 h; active compounds read low; activity change, % at 57.5 µM; 360,000 compounds, 4.7% hits; in the data active = activity change below about -50%; inconclusive = mostly about -30% to -49%; also: % is scaled to controls: 0 for no effect and ±100 for the full control effect
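Secreted IL-1B measured by AlphaLISA bead assay after 16 h compound exposure of THP-1 cells; compounds (final up to 57.5 uM) added 1 h before LPS (250 ng/mL) and ATP (1.25 mM) stimulation; lower signal means less secretion.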
Numbers without * were called inactive; u = inconclusive; x = no result given. Unless noted, calls follow the shape of the dose curve; as a rule, active = well fitted curve in the direction sought with a large enough effect; inconclusive = small, poorly fitted or top-dose-only effect, or another doubt; inactive = no such curve, though single readings can be large; an effect the other way counts as inactive or inconclusive.

SMILES | Giardia kill | SW480 rereplic | Vif-A3F inh | Vif-A3G inh | MCF10A rereplic | IL1B secr inh
CCc1ccc(NC(=S)N(CCCN2CCN(C)CC2)Cc2cccs2)cc1 | -10.0 | -0.4% | 7.1% | -0.1% | 13.7% | -6.3
CC(=O)Nc1ccc(SCC(=O)c2cc(C)n(-c3ccccc3F)c2C)cc1 | -4.5 | 14.7% | 0.2% | 1.8% | 23.1µM* | -9.0
COC(=O)Cc1ccc(NC(=O)c2ccc(C(C)(C)C)cc2)cc1 | u | 23.9% | -11.2% | 0.5% | 9.3% | -50.1*
NS(=O)(=O)c1ccc(CCNC(=O)c2nc(SCc3ccccc3F)ncc2Cl)cc1 | x | x | -7.0% | -3.1% | x | x
Cc1[nH]n(-c2ccccc2)c(=O)c1/C=N/O | -25.7 | u | -12.9% | u | u | 13.6
COC(=O)c1ccc(Nc2ncnc3c2nc2n3CCCC2)cc1 | x | x | -3.2% | 3.8% | x | x
CCCCCCNC(=O)N[C@@H](C(=O)NCCC[C@H]1CN2C(=NC[C@@H]2Cc2ccccc2)N1CCc1cccc(OC)c1)C(C)C | -8.2 | -7.3% | -6.1% | 1.2% | 0.9% | -90.7*
O=C1/C(=C/c2ccco2)SC(=S)N1C1CCS(=O)(=O)C1 (centres undefined) | u | 12.5% | -11.5% | 0.7% | 26.6% | -8.9
CCc1ccc(-c2nc(CN3CCC(C(=O)NCc4ccc(F)cc4)CC3)c(C)o2)cc1 | 28.0 | u | -16.4% | -2.6% | 29.4% | -19.2
CCC(C)[C@H](NC(=O)Nc1ccc2c(c1)OCCO2)C(=O)OC (some centres undefined) | 11.3 | -4.7% | -1.2% | -3.8% | 1.1% | -16.9
CN(C)c1nc(NCc2ccccc2)nc(N/N=C/c2ccc(Br)cc2)n1 | -3.3 | 0.7% | -1.8% | 0.8% | 3.6% | 4.6
Cc1[nH]c2ccccc2c1SCc1nnc(SCc2ccccc2)n1C | -8.8 | -1.3% | -1.8% | -0.4% | 15.1% | -56.7*
Cc1ccc2c(c1)c1c(n2CC(O)CN2CCCCCC2)CCCC1 (centres undefined) | 25.0 | u | -21.4% | 0.6% | u | -74.0*
CCN(CCNC(=O)C1CCN(Cc2nc(-c3cccc(Cl)c3)oc2C)CC1)c1ccccc1 | -15.0 | u | -4.4% | -20.5% | u | u
Cc1ccc(NC(=O)C2CCCN(S(=O)(=O)c3cccc4nsnc34)C2)cc1C (centres undefined) | x | x | -2.8% | 3.1% | x | x
CCOC(=O)CN1C(c2ccc(O)cc2)Nc2ccc(Br)cc2C1c1ccccc1 (centres undefined) | -5.7 | u | 1.6% | -2.1% | 18.4µM* | -101.5*
CCOC(=O)C(C(=O)OCC)c1cc(Br)c2noc3c2c1C(=O)c1ccccc1-3 | -21.8 | u | u | -9.0% | u | -88.8*
COc1ccc(/C=N\NC(=O)c2c(C)nc3ccc(Br)cn23)cc1 | 6.5 | 2.31µM* | -10.7% | u | u | 74.6
Nc1cc2nsnc2cc1Br | -8.5 | 18.4µM* | u | -6.9% | u | -3.6
CCCCCCCn1ccc(=N)cc1 | -29.3 | u | 3.3% | -2.2% | u | u
COc1ccc(-c2csc(NC(=O)C3CSC4(C)CCC(=O)N34)n2)cc1OC (centres undefined) | -1.1 | 202.4% | -3.3% | -0.7% | 8.6% | -12.9
O=C(CCl)NCCCCCCCCCNC(=O)CCl | -16.2 | u | -0.8% | u | u | -89.9*
CC(C)(C)OC(=O)N1CCC(c2c(C(=O)NCCN3CCCC3)cnn2-c2ccc(Cl)cc2)CC1 | x | x | -16.0% | 4.3% | x | x
Cc1cc(-c2ccccc2)nc(N/N=C/c2ccccc2F)n1 | 1.3 | u | 22.4µM* | -6.7% | 10.6% | -16.1
CCn1c(=O)c2cc(C(=O)N(CCCOC(C)C)Cc3ccco3)sc2c2ccccc21 | x | x | -0.5% | 0.0% | x | x
SMILES | Giardia kill | SW480 rereplic | Vif-A3F inh | Vif-A3G inh | MCF10A rereplic | IL1B secr inh
Cn1c2ccccc2c(=O)c2ccc(C#Cc3ccc(N)cc3)cc21 | 13.8 | 14.6µM* | -0.3% | -6.3% | u | -28.0
CN1CCN(C(CNC(=O)C(=O)Nc2ccc(Cl)cc2)c2cccnc2)CC1 (centres undefined) | x | x | 0.9% | 3.9% | x | x
CCN(CC)S(=O)(=O)c1ccc(C(=O)NCCSc2c(-c3ccc(OC)cc3)[nH]c3ccccc23)cc1 | x | x | 1.5% | 1.4% | x | x
CC(C)c1ccc(N(C(=O)c2snc(C(N)=O)c2N)C(C(=O)NCC2CCCO2)c2ccc(N(C)C)cc2)cc1 (centres undefined) | 1.9 | 2.2% | -3.0% | -19.0% | u | -79.3*
CCOc1ccc2oc(C(=O)Nc3ccc4c(c3)OCO4)c(C)c2c1 | 7.5 | u | -29.6% | -2.9% | 18.1% | -50.0*
CC(C)Cc1cc(C(=O)Nc2sc3c(c2C#N)CCCC3)no1 | -0.9 | -1.6% | -9.2% | -11.6% | 19.4% | -2.1
Cn1c(SCC(=O)Nc2nc(C(C)(C)C)cs2)nnc1C1CC1 | 3.0 | -30.9% | -0.7% | 0.9% | 6.51µM* | 12.2
CSC(SC)=C(C(C)=O)C(=O)c1ccc(C)cc1 | -10.9 | -1.5% | -1.6% | -2.5% | 19.8% | -50.2*
COc1ccc(Cl)cc1NC(=O)CSc1c2c(nc3ccccc13)CCC2 | x | x | u | -1.2% | x | x
Cc1nc(Cl)sc1C(=O)Nc1ccc(C(F)(F)F)cc1 | -21.6 | 2.2% | -3.6% | 0.0% | 30.0% | -64.6*
Cc1ccc(NC(=O)/C=C/c2cccs2)c([N+](=O)[O-])c1 | 5.1 | 20.6µM* | 2.6% | u | u | -17.1
CN(C)S(=O)(=O)c1cccc2c1C(=O)c1ccccc1C2=O | -0.7 | 20.6µM* | -15.5% | -4.8% | -24.0% | 33.4
O=C(NNC(=S)Nc1cccc(C(F)(F)F)c1)c1ccc(Cl)cc1Cl | -11.3 | u | -7.5% | 0.7% | 13µM* | -52.2*
Cc1ccc(CNc2ncnc3onc(C)c23)cc1 | x | x | 4.7% | 2.5% | x | x
CCOC(=O)CCCCN(Cc1ccccc1F)S(=O)(=O)c1ccc(F)c(C(=O)Nc2cc(Cl)cc(Cl)c2)c1 | x | x | -9.9% | 6.7% | x | x
CN(C)CCCNc1nc2cc(-c3cccc(C(F)(F)F)c3)sc2c(=O)n1C | x | x | x | -27.7% | x | -65.8*
ClCCn1cnc2c(SCc3ccccc3Cl)ncnc21 | -4.3 | 7.6% | -0.2% | 3.9% | 8.7% | -66.8*
Cc1c(C(=O)N2CCN(c3ccccc3)CC2)sc2ncnc(N3CCN(c4ccccn4)CC3)c12 | -3.7 | 1.2% | -6.6% | 0.6% | 1.1% | 9.2
Cc1cc(C)n(-c2nc3ccccc3nc2Nc2ccc(Cl)c(Cl)c2)n1 | x | x | 4.4% | 1.5% | x | x

Screening data as filed in PubChem BioAssay.
